Compound activity as filed in PubChem.
Rows were chosen to be rich in hits. Some 2.9% of all compounds tested hit in one or more screens of this group.
A549 tox = kills or reduces viability of A549 cells in Nrf2 counter-screen. Potency, µM (highest dose often 46 µM), most hits filed as inhibitors. AID 504648. A549 ARE-Fluc cells, CellTiter-Fluor viability, 18-24 h. actives 0.16% (n = 390,000)
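A549 ARE_Fluc cells in 5% FBS OPTI-MEM were exposed to compounds in concentration-response for 18-24 h at 37 deg C. Viability was read by CellTiter-Fluor fluorescence (Ex 405/Em 525) after 30 min, before the luciferase read.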
Nrf2 activator = activates Nrf2 signaling; AREc32 ARE-luciferase reporter (MCF7-derived line), luminescence, 24 h; Potency, µM (highest dose often 46.1 µM), usual class: activators; actives 0.31% (n = 410,000); further: nearly all actives have a fitted effect of over 65% in size
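Steps: seed AREc32_Fluc cells (1000/well, 5% FBS OPTI-MEM); incubate overnight at 37 deg C; add 23 nL compound; incubate 24 hr; add Steady-Glo; hold 30 min RT; read luminescence.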
Nrf2 block = Nrf2 pathway inhibition | A549 ARE-Fluc reporter, luciferase luminescence, 18-24 h | Potency, µM (highest dose often 46 µM), hits mostly inhibitors | actives 2.1% (n = 360,000); further: nearly all actives have a fitted effect of over 60% in size
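Cells were seeded and rested 2 h, then exposed to compounds for 18-24 h. CellTiter-Fluor was read first as a viability measure. BugLite was added 15 min before the final luminescent read of ARE-luciferase activity in A549 cells.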
ATXN2 expr inh = ATXN2 expression inhibition. AID 1745845. HEK-293 ATXN2-luciferase reporter, luminescence, 24 h. actives 0.72% (n = 360,000). Potency, µM (titrated, usually from 57 µM), most hits filed as inhibitors; further: nearly all actives have a fitted effect of over 55% in size
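ATXN2-luciferase reporter cells (luciferase flanked by upstream and downstream ATXN2 gene portions) were treated 24 h at 37 °C with compounds at up to 57 uM. SteadyGlo luminescence gave expression; GF-AFC fluorescence gave viability.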
ATXN viability = cell viability loss in ATXN counter-screen | S2 cells (HEK-293 line with an ATXN2-luciferase reporter) viability, CellTiter-Fluor protease fluorescence, 24 h | Potency, µM (top dose mostly 56.7 µM), actives largely listed as cytotoxic | actives 0.49% (n = 400,000) | AID 651635; further: nearly all actives have a fitted effect of over 40% in size
Large screens that a line does not name were inactive; ! = not active in a repeat. The call rests on the fitted dose curve; in most records, active means well fitted curve in the direction sought with a large enough effect; inconclusive means small, poorly fitted or top-dose-only effect, or another doubt; inactive means no such curve, though single readings can be large; an effect the other way counts as inactive or inconclusive.

Cc1c(Cl)cccc1NC(CC(=O)c1ccccc1)C(=O)O (configuration not stated)	Nrf2 activator 15.8µM
Cc1ccc(-c2nc(-c3ccccn3)no2)cc1	Nrf2 block 2.06µM, ATXN2 expr inh 2µM
O=C(N/C(=C/c1ccc([N+](=O)[O-])cc1)C(=O)N1CCCC1)c1ccccc1	none
NC(N)=NCC1COC2(CCCCC2)O1 (configuration not stated)	none (no result: A549 tox, Nrf2 activator, Nrf2 block, ATXN2 expr inh)
CCN(CCCNC(=O)c1cc2cc3cc(OC)ccc3nc2s1)c1cccc(C)c1	Nrf2 block 25.9µM, ATXN viability inconclusive
COc1cc(-c2cc(C)c3c(OC)ccc(OC)c3n2)cc2c1OCCN(C(=O)C(C)c1n[nH]c(=O)c3ccccc13)C2 (configuration not stated)	none (no result: A549 tox, Nrf2 activator, Nrf2 block, ATXN2 expr inh)
O=C(Cc1csc(-c2cccc(Cl)c2)n1)Nc1cccc(S(=O)(=O)NC2=NCCC2)c1	Nrf2 block 23µM
CCc1nnc(NS(=O)(=O)c2ccc(NC(=O)c3cccc([N+](=O)[O-])c3)cc2)s1	none
O=C(NCCc1nc2ccccc2[nH]1)c1cccc(Br)c1	Nrf2 block 25.9µM (no result: ATXN2 expr inh)
COc1ccccc1-c1ccc(/C=C2\C=CC(=O)O2)o1	Nrf2 activator 15.8µM (no result: ATXN viability)
COc1ccc(OC)c(CCNC(=O)c2c(C)nn(-c3ccc(F)cc3)c2-n2cccc2)c1	Nrf2 block inconclusive, ATXN viability inconclusive
COc1ccc([N+](=O)[O-])cc1NC(=O)C(C)Sc1ccc(C)cc1 (configuration not stated)	Nrf2 block 18.4µM
CCC(C)Oc1cc(-c2ccnc(Nc3cccc(Cl)c3)n2)ccn1 (configuration not stated)	Nrf2 block inconclusive, ATXN2 expr inh inconclusive
O=c1[nH]nc(Sc2ncnc3sccc23)n1CCc1ccccc1	Nrf2 activator inconclusive, Nrf2 block 15µM
CCS(=O)(=O)Nc1ccc2[nH]c(O)c(C(=Nc3ccc(CN4CCCCC4)cc3)c3ccccc3)c2c1	ATXN2 expr inh 7.69µM (no result: A549 tox, Nrf2 activator, Nrf2 block, ATXN viability)
Cc1ccccc1OCC(=O)N/N=C/c1ccccn1	none
COc1ccc(-n2sc3c(c2=S)-c2cc(OC)ccc2NC3(C)C)cc1	Nrf2 block 20.6µM, ATXN viability inconclusive
CC(=O)O[C@]1(C(C)=O)CC[C@H]2[C@@H]3C[C@H](C)C4=CC(=O)CC[C@]4(C)[C@H]3CC[C@@]21C	Nrf2 block 0.26µM, ATXN2 expr inh inconclusive, ATXN viability inconclusive
CCOC(=O)C1=C(C)N=C2c3ccccc3C(=O)C2C1c1ccc(Cl)cc1 (configuration not stated)	A549 tox 16µM, Nrf2 block inconclusive
O=C1C(Oc2ccccc2)C(c2cccs2)N1Cc1ccc2c(c1)OCO2 (configuration not stated)	none
CCOc1ccc2nc(NC(=O)C3CCCN(S(=O)(=O)c4c(C)noc4C)C3)sc2c1 (configuration not stated)	Nrf2 block 20.6µM, ATXN2 expr inh inconclusive, ATXN viability inconclusive
O=C1c2ccccc2C(=O)N1c1cccc(=O)[nH]1	none (no result: Nrf2 activator, ATXN2 expr inh, ATXN viability)
O=C(NCC1CCCCC1)c1ccc(F)cc1Cl	Nrf2 block inconclusive
CCOC(=O)c1ccccc1NC(=O)CSc1ccc(-c2ccccn2)nn1	A549 tox inconclusive, Nrf2 block inconclusive, ATXN2 expr inh 3.5µM, ATXN viability inconclusive
O=C(NCc1nnc2n1CCN(Cc1cccc(C(F)(F)F)c1)CC2)c1ccncc1	none (no result: A549 tox, Nrf2 activator, Nrf2 block, ATXN2 expr inh)
Cc1c(C(=O)NCCSCc2ccccc2Cl)cccc1[N+](=O)[O-]	Nrf2 block inconclusive
OC[C@H](Cc1ccccc1)Nc1nc(Oc2ccc3c(c2)CCC3)nc2c1ncn2Cc1ccc(-c2ccccc2)cc1	none (no result: A549 tox, Nrf2 activator, Nrf2 block, ATXN viability)
CC1CCCCN1c1ncnc2ccccc12 (configuration not stated)	Nrf2 block inconclusive
COc1ccc(O)c(/C=N/NC(=O)c2ccc(CSc3nc(C)cc(C)n3)cc2)c1	Nrf2 block 9.2µM, ATXN2 expr inh 4.47µM
S=C(NCc1ccccc1)N1CCN(c2cccc(Cl)c2)CC1	Nrf2 block inconclusive
COc1ccc(-c2noc(C3CC(=O)N(c4ccc5c(c4)OCCO5)C3)n2)c(OC)c1 (configuration not stated)	Nrf2 block inconclusive
C#CCN(C[C@@H]1[C@@H](OC(=O)NCc2ccc(OC)c(OC)c2)[C@@H](OC(=O)NCc2ccc(OC)c(OC)c2)CN(C(=O)OC(C)C)N1C(=O)OC(C)C)S(=O)(=O)c1ccc(C)cc1	ATXN viability inconclusive (no result: A549 tox, Nrf2 block)
O=C(O)CCNc1cc(N2CCc3ccccc3CC2)nc(-c2ccccn2)n1	none (no result: A549 tox, Nrf2 activator, Nrf2 block, ATXN viability)
CCNC(=O)Nc1cc(S(=O)(=O)Nc2ccc(OC)cc2)ccc1N1CCOCC1	Nrf2 block 4.11µM
Cc1sc2ncnc(N3CCC(C(=O)N(C)CC(=O)Nc4ccccc4Cl)CC3)c2c1C	A549 tox inconclusive, Nrf2 block 23.1µM
Cc1ccccc1OCC(=O)Nc1ccc(N2CCN(C(=O)c3ccco3)CC2)cc1	Nrf2 block 14.6µM
CCOC(=O)c1ccc(NS(=O)(=O)c2ccc3c(c2)OCCO3)cc1	Nrf2 block inconclusive
CC(C)(C)OC(=O)NCCCCCNC(=O)c1[nH]cnc1C(=O)NC1CCN(C(=O)OC(C)(C)C)CC1	Nrf2 block 20.6µM, ATXN viability inconclusive
Cc1ccccc1CNc1ncnc2cc(Cl)ccc12	Nrf2 block inconclusive
c1cnc2c(c1)ccc1cccnc12	A549 tox inconclusive, Nrf2 block 5.8µM, ATXN2 expr inh 5.6µM!, ATXN viability inconclusive
CCOC(=O)c1noc2ncnc(N3CCN(c4cccc(Cl)c4)CC3)c12	Nrf2 block inconclusive
COCCOC(=O)CSc1ncccc1-c1nc2cc(C)c(C)cc2[nH]1	Nrf2 block 14.6µM
O=C(CCl)Nc1ccc(S(=O)(=O)NC2=NCCCCC2)cc1	A549 tox inconclusive, Nrf2 block inconclusive, ATXN2 expr inh inconclusive (no result: ATXN viability)
COc1ccccc1-c1ccnc(-n2ncc(C(=O)N(C)C(C)c3nc(C)cs3)c2C2CC2)n1 (configuration not stated)	none (no result: A549 tox, Nrf2 activator, Nrf2 block, ATXN2 expr inh)
CC(C)(C)OC(=O)Cc1nnc(C(C(=O)OCc2ccccc2)c2ccccc2)o1 (configuration not stated)	none (no result: Nrf2 activator, ATXN2 expr inh, ATXN viability)
O=C(CN1C2=NCCN2c2ccccc21)c1ccc2c(c1)OCO2	ATXN viability 16µM
COc1cc(NC(=O)CN2c3ccccc3S(=O)(=O)c3ccccc32)cc(OC)c1	Nrf2 block inconclusive, ATXN viability inconclusive
CCOc1cc(C=C(C(=O)OC)C(=O)OC)ccc1OCc1ccc([N+](=O)[O-])cc1	A549 tox inconclusive, Nrf2 block 18.4µM, ATXN2 expr inh 31.6µM, ATXN viability inconclusive
COc1ccc(Br)cc1S(=O)(=O)N1CCN(S(=O)(=O)c2ccc3c(c2)OCCO3)CC1	Nrf2 block inconclusive (no result: Nrf2 activator, ATXN2 expr inh, ATXN viability)
O=C(c1ccccc1)n1nc(-c2ccco2)nc1NCc1ccccc1Cl	none
COc1ccc2c(c1)CC/C(=C/c1ccncc1)C2=O	Nrf2 activator 22µM
CCOc1ccccc1NC(=O)Cn1cnc2c1c(=O)n(C)c(=O)n2C	none (no result: ATXN2 expr inh, ATXN viability)
C#CCSc1nc(-c2ccccc2)cc(C(F)(F)F)c1C#N	Nrf2 activator 8.91µM
